Reference: PubChem BioAssay AID743326 (National Center for Advancing Translational Sciences (NCATS), 2014)
The source made the active and inactive calls. A call without a number means that no potency is given here. Calls come from the whole dose curve. Square brackets hold non-standard residues; d marks the D form. Peptide text beside a SMILES is read from it. Orn = NCCC[C@H](N)C(=O)O

Assay: qHTS profiling of Chloroquine Analogs as inhibitors of Plasmodium falciparum (DD2) proliferation
Conditions: Potency: Plasmodium falciparum Dd2 proliferation inhibition; series mostly up to 28.7 µM
Excerpt: Plasmodium falciparum is a virulent malarial parasite that kills 1-2 million people worldwide each year. Transmitted by mosquitoes, the sporozoite form of the parasite enters the blood stream to infect hepatocytes, where they become merozoites that infect red blood cells (erythrocytes). Within erythrocytes, merozoites begin a […] cycle of growth and division, after which the parasite is released to infect new red blood cells. Gametocytes, which form within erythrocytes as well, circulate in the bloodstream and are ingested by the mosquito, thereby completing the life cycle. To profile malarial isolates for differential chemical responses and to identify inhibitors of malarial growth, an assay that measures P. falciparum growth and replication within erythrocytes was employed. This assay uses a DNA binding fluorescent dye (SYBR Green) to detect parasite DNA following cell lysis. Because mature erythrocytes lack DNA, only Plasmodium-derived DNA is detected.
The SYBR Green viability assay was adapted from a method described previously (Plouffe et al., 2008). For screening 3 ul culture medium was dispensed into 1536 well black clear bottom plates (Aurora Biotechnologies) using a Multidrop Combi (Thermo Fisher Scientific Inc.), 23 nL compounds in DMSO were added by a pin tool (Kalypsys), and 5 ul of erythrocytes infected with P. falciparum (0.3% parasitemia, 2.5% hematocrit final concentration) were added. The plates were incubated at 37 C in a humidified incubator in 5% CO2 for 72 h, and 2 ul lysis buffer (20 mM Tris HCl, 10 mM EDTA, 0.16% saponin, 1.6% triton X, 10X SYBR Green I supplied as 10,000X […] by Invitrogen) was added to each well. The plates were mixed for 25 sec with gentle shaking and incubated overnight at room temperature in the dark. The following morning, fluorescence intensity at 485(14) nm excitation and 535(25) nm emission wavelengths was measured on an EnVision (Perkin Elmer) plate reader. Plate reads were normalized relative to the control inhibitor (0.29 uM artemisinin) and vehicle (DMSO) wells present on each plate and then corrected by an algorithm using vehicle-only control plates at the beginning and end of the compound plate stack.

| Compound | Potency |
| --- | --- |
| C[C@H]1[C@@H](CCC(=O)Nc2ccc(F)cc2)O[C@@H]2O[C@]3(C)CC[C@@H]4[C@H](C)CC[C@@H]1[C@@]24OO3 | inactive |
| COc1ncnc(NS(=O)(=O)c2ccc(N)cc2)c1OC | 1.88 µM (active) |
| CCOc1ccc(F)cc1C1(O)C(N)=Nc2ccc(Cl)cc21 (stereo not given) | 0.0668 µM (active) |
| CNC(=O)c1cc(Oc2ccc(NC(=O)Nc3ccc(Cl)c(C(F)(F)F)c3)cc2)ccn1 | inactive |
| C[C@@H]1Cc2c([nH]c3cc(Cl)c(F)cc23)[C@]2(N1)C(=O)Nc1ccc(Cl)cc12 | inactive |
| Cc1cccc(C)c1NC(=O)C(C)N (stereo not given) | inactive |
| NC(=NCc1ccccc1)NC(=O)c1nc(Cl)c(N)nc1N | inactive |
| CO[C@H]1O[C@@H]2O[C@@]3(C)CC[C@@H]4[C@@H](C)CC[C@@H]([C@H]1C)[C@@]24OO3 | inactive |
| C[N+]1(C)CCC(=C(c2ccccc2)c2ccccc2)CC1 | inactive |
| Cc1cccc(C)c1OCC(N)C(C)C (stereo not given) | 5.95 µM (active) |
| Cc1cccc(C)c1OCC(=O)N[C@@H](Cc1ccccc1)[C@@H](O)C[C@H](Cc1ccccc1)NC(=O)[C@H](C(C)C)N1CCCNC1=O | inactive |
| CCN(CC)CCOCCOC(=O)C(CC)(CC)c1ccccc1 | inactive |
| CCCCN(CCCC)CCC(O)c1cc2c(Cl)cc(Cl)cc2c2cc(C(F)(F)F)ccc12 (stereo not given) | inactive |
| CC(=O)N(O)CCCP(=O)(O)O | inactive |
| COC(=O)C1C2CC3c4[nH]c5cc(OC)ccc5c4CCN3CC2CC(OC(=O)c2cc(OC)c(OC)c(OC)c2)C1OC (stereo not given) | inactive |
| C[C@@H]1[C@@H](C(=O)C[C@H]2O[C@@H]3O[C@]4(C)CC[C@@H]5[C@H](C)CC[C@@H]([C@H]2C)[C@@]35OO4)O[C@@H]2O[C@]3(C)CC[C@H]4[C@H](C)CC[C@@H]1[C@@]24OO3 | 0.0013 µM (active) |
| CN(C)CCOC(c1ccccc1)c1ccccc1 | 1.5 µM (active) |
| CCc1ccc(OCc2ccccc2C(=O)Nc2ccc3nc(C)cc(N)c3c2)cc1 | inactive |
| O[C@H](c1cc(C(F)(F)F)nc2c(C(F)(F)F)cccc12)[C@H]1CCCCN1 | inactive |
| CC1=CC(=O)c2ccccc2C1=O | inactive |

| Compound | Potency |
| --- | --- |
| CCN(CC)CCOc1ccc2c(=O)c3ccc(Cl)cc3n(CCN(CC)CC)c2c1 | 1.33 µM (active) |
| C[C@H]1c2cccc(O)c2C(O)=C2C(=O)[C@]3(O)C(O)=C(C(N)=O)C(=O)[C@@H](N(C)C)[C@@H]3[C@@H](O)[C@@H]21 | inactive |
| C[C@H]1Cc2c([nH]c3cc(Cl)c(F)cc23)[C@@]2(N1)C(=O)Nc1ccc(Cl)cc12 | inactive |
| CN1CC[C@H](CN2c3ccccc3Sc3ccccc32)C1 | inactive |
| COc1cc2c(Nc3ccc(NC(=O)c4ccccc4)cc3)ncnc2cc1OCCCN1CCOCC1 | 0.749 µM (active) |
| COCC(=O)O[C@]1(CCN(C)CCCc2nc3ccccc3[nH]2)CCc2cc(F)ccc2[C@@H]1C(C)C | inactive |
| C[C@@H]1[C@@H](CC(C[C@H]2O[C@@H]3O[C@]4(C)CC[C@@H]5[C@H](C)CC[C@@H]([C@H]2C)[C@@]35OO4)C[S+](=O)([O-])c2ccc(COC(=O)N(C)C)cc2)O[C@@H]2O[C@]3(C)CC[C@H]4[C@H](C)CC[C@@H]1[C@@]24OO3 (stereo not given in full) | inactive |
| O=CN(O)CCCP(=O)(O)O | inactive |
| C=Cc1c(C)c2cc3nc(cc4[nH]c(cc5nc(cc1[nH]2)C(C)=C5CCC(=O)OC)c(CCC(=O)O)c4C)[C@@]1(C)C3=CC=C(C(=O)OC)[C@H]1C(=O)OC | 0.359 µM (active) |
| CNCCC(Oc1ccccc1OC)c1ccccc1 (stereo not given) | inactive |
| Cc1oncc1C(=O)Nc1ccc(C(F)(F)F)cc1 | inactive |
| COc1ccc(CCN(C)CCCC(C#N)(c2ccc(OC)c(OC)c2)C(C)C)cc1OC (stereo not given) | inactive |
| C/C(=C\c1csc(C)n1)[C@@H]1C[C@@H]2O[C@]2(C)CCC[C@H](C)[C@H](O)[C@@H](C)C(=O)C(C)(C)[C@@H](O)CC(=O)O1 | inactive |
| CCCC[C@@H]1C[C@@H](C(=O)NC([C@H](C)Cl)[C@H]2O[C@H](S)[C@H](O)[C@@H](O)[C@@H]2O)N(C)C1 (stereo not given in full) | inactive |
| C[C@H](N)CN1CCc2ccc(Br)cc21 | 1.88 µM (active) |
| Cc1nc2c(C#N)cccc2n1-c1ccc(C(=O)NC2CC2)s1 | inactive |
| CC(C)C[C@@H]1NC(=O)[C@H](CCCN)NC(=O)[C@H](C(C)C)NC(=O)[C@@H]2CCCN2C(=O)[C@@H](Cc2ccccc2)NC(=O)[C@H](CC(C)C)NC(=O)[C@H](CCCN)NC(=O)[C@H](C(C)C)NC(=O)[C@@H]2CCCN2C(=O)[C@@H](Cc2ccccc2)NC1=O (cyclo(V[Orn]L[dF]PV[Orn]L[dF]P)) | 0.0007 µM (active) |
| C[C@H]1[C@@H](OC(=O)CCC(=O)O)O[C@@H]2OC3(C)CC[C@H]4[C@H](C)CC[C@@H]1[C@@]24OO3 | inactive |
| CC(=O)O[C@@]12CO[C@@H]1C[C@H](O)[C@@]1(C)C(=O)[C@H](O)C3=C(C)[C@@H](OC(=O)[C@H](O)[C@@H](NC(=O)OC(C)(C)C)c4ccccc4)C[C@@](O)([C@@H](OC(=O)c4ccccc4)[C@H]21)C3(C)C | inactive |
| OB1OCc2cc(F)ccc21 | inactive |
